RecA splice inh: Mtb RecA intein splicing inhibitors, primary screen, biochemical, fluorescence, HTS; cell-free RecA intein splicing; AID 2221, 2009; inhibition, % (no concentration beside the values); 290,000 compounds, 0.75% hits; in the data active = inhibition above about 30%;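 also: 0% = vehicle wells and 100% = reference inhibitor control wells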
RmlCD inh 1536: M. tuberculosis RmlC/RmlD coupled enzyme inhibitors, primary screen, biochemical, compound mixtures, 384-well, from 1536-well plates. RmlC+RmlD coupled enzyme assay, percent inhibition; primary screen in compound mixtures. inhibition, % at 3.6 µM. 160,000 compounds, 0.03% hits; in the data active = inhibition mostly above about 34%, no sharp cut-off
Target sequence (P9WH09 whole entry, looked up): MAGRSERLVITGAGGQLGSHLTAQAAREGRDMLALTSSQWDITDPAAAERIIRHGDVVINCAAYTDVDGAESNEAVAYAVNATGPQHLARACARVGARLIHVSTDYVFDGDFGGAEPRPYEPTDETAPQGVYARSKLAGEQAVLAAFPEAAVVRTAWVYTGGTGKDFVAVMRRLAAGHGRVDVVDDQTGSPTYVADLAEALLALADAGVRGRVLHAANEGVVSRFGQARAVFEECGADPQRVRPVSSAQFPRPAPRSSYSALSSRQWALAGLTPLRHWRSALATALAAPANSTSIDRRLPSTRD
Target sequence (P9WH11 whole entry, looked up): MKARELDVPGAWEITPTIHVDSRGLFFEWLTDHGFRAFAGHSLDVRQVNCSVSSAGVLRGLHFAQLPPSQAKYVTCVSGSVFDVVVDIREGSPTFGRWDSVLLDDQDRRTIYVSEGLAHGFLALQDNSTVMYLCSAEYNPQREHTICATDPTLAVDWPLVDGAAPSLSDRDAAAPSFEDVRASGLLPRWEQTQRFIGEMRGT
GFP chromophore: counter-screen: blocks GFP chromophore formation, dose response, counter-screen, biochemical, fluorescence, homogeneous | shares compounds with RecA splice inh | cell-free GFP chromophore formation | EC50, µM | 2,100 compounds, 83% hits; call rule not given here
Starred values were filed as active, the others as inactive; . = not tested or not shown. Sampled rows, rich in hits. Any-hit rate of the full collection: about 0.77%.

SMILES | RecA splice inh | RmlCD inh 1536 | GFP chromophore
O=C(Oc1ccccc1C(=O)Nc1ccccc1)c1ccccc1Br | 54* | -6 | 36*
CCOc1cc(C(c2c(C)[nH][nH]c2=O)c2c(C)[nH][nH]c2=O)cc(Br)c1OC | 93* | . | 0.49*
COC(=O)N/N=C/c1cc(Cl)c(OCc2ccccc2F)c(OC)c1 | 0 | . | .
OC(CNCc1cccs1)c1ccccc1 (stereo not given) | 0 | . | .
CCC(=O)Nc1nc2ccc3nc(C)sc3c2s1 | 2 | . | .
C/C(CC(=O)Nc1ccccn1)=N\NC(=O)Cc1cccc2ccccc12 | 87* | . | 8.6*
O=C(Cc1coc(-c2ccc(F)cc2)n1)NCc1ccccc1 | -3 | -13 | .
COc1ccccc1N1CC(C(=O)OCC(=O)c2ccc(F)cc2)CC1=O (stereo not given) | -1 | 4 | .
CC1=NN(c2ccccc2)C(=O)/C1=C\c1ccc(Br)s1 | 14 | -4 | .
COC(=O)c1ccc2c(=O)sc(N3CCC(C(N)=O)CC3)nc2c1 | -41 | . | .
O=C(CC(=O)N/N=C/c1c(F)cccc1Cl)NCc1ccccc1 | 3 | 3 | .
C/C(=N\S(=O)(=O)c1ccc(C)cc1)Nc1cc(C(C)C)c(O)cc1C | 27 | 6 | .
CCOc1ccccc1Oc1coc2cc(OC(=O)c3ccco3)ccc2c1=O | 33* | 8 | >38
O=C(CS(=O)c1ccc(C(F)(F)F)cc1[N+](=O)[O-])Oc1ccc(Cl)cc1 (stereo not given) | 12 | . | .
CC(=O)Oc1c(Br)cc(N(C(C)=O)S(=O)(=O)c2ccccc2)c2ccccc12 | 37* | . | 5.3*
COC(=O)[C@H]1[C@@H](C)N(Cc2ccccc2)C(=O)N[C@H]1c1cccc(C(F)(F)F)c1 | 2 | . | .
CCCCCCCCCCOC(=O)Cn1c(COc2ccccc2OC)[n+](C)c2ccccc21 | 49* | . | 12*
O=c1cc(-c2ccc(Br)cc2)[nH][nH]1 | 97* | -10 | 3.7*
O=C(CCN1C(=O)/C(=C/c2cccs2)SC1=S)Nc1cccc(O)c1 | 36* | . | >38
Cc1ccc(NC2=C/C(=N/S(=O)(=O)c3cccs3)c3ccccc3C2=O)cc1C | 9 | 1 | .
CCC/C=C1/CCCOC(C(=O)NCCNCCO)(C(F)(F)F)C1 (stereo not given) | 1 | . | .
Cc1ccccc1NC1=C/C(=N\S(=O)(=O)c2cccs2)c2ccccc2C1=O | 37* | . | 1*
CN1CCN(C(c2ccc(Br)cc2)c2cc(Cl)c3cccnc3c2O)CC1 (stereo not given) | 74* | . | 9.8*
CCOc1cc(/C=C2\C(=O)N(c3ccc(C(N)=O)cc3)N=C2C)ccc1OC(=O)c1cccs1 | 94* | 8 | 3.3*
Cn1c(=O)c([N+](=O)[O-])c(Cl)c2ccccc21 | 56* | 5 | 11*
SMILES | RecA splice inh | RmlCD inh 1536 | GFP chromophore
O=C(O)c1ccc(N2C(=O)/C(=C/c3ccc(-c4ccc([N+](=O)[O-])cc4)o3)C=C2c2ccccc2)cc1 | 32* | 14 | >38
Cc1ccccc1CS(=O)(=O)c1ncc(Cl)c(C(=O)Nc2ccc(F)cc2)n1 | 34* | . | 8.6*
Cc1c(CC(=O)N[C@H](C(=O)O)C(C)C)c(=O)oc2cc3c(cc12)CCC(C)(C)O3 | 1 | . | .
Cc1cc(OCC(=O)Nc2cc(S(=O)(=O)N3CCOCC3)ccc2N2CCCC2)ccc1C(C)C | 0 | . | .
O=C(COc1ccccc1C(=O)Nc1ccccc1)c1ccc(Br)cc1 | -3 | 8 | .
CC(=O)Oc1ccccc1N(C(C)=O)S(=O)(=O)c1ccc2ccccc2c1 | 3 | -4 | .
COc1ccccc1C(NC(C)=O)c1c(O)ccc2ccc(O)cc12 (stereo not given) | 79* | . | 5.1*
Cc1ccc(C(=O)NCCC(=O)N2CCOCC2)cc1 | 7 | . | .
CC(=O)N(Cc1ccc(F)cc1)c1cccc(C)c1C | -1 | -18 | .
Cc1nc2ccccc2c(-c2ccccc2)c1CC(=O)O | -3 | 2 | .
COc1ccc(C(=O)CNc2ccccc2C#N)cc1 | 4 | -1 | .
Cc1[nH]n(-c2ccccc2)c(=O)c1N=Nc1ccccc1 | 6 | -13 | .
COC(=O)c1ccccc1NC(=O)N1CCN(C(=O)c2ccco2)CC1 | 2 | -5 | .
CSc1ccc(CN2CCN(Cc3ccc([N+](=O)[O-])cc3)CC2)cc1 | 0 | . | .
O=C(CCc1nnc(CCCCc2ccccc2)o1)NCc1cc(F)ccc1F | . | -8 | .
N#Cc1c(-c2ccccc2)nc(SCC(=O)N2c3ccccc3Sc3ccccc32)[nH]c1=O | 44* | 0 | 10*
CCOc1cccc(OCCCOc2ccccc2)c1 | 6 | 8 | .
CC1=C(Nc2ccc(C(=O)O)cc2)C(=O)c2ccccc2C1=O | 9 | . | .
O=C1CC(NC(=O)C(F)(F)F)=NN1c1ccccc1 | 90* | 3 | 16*
COc1ccc(-c2ccc(=O)n(Cc3ccccc3)n2)cc1 | 5 | . | .
